Laboratory results as given in the GenesisPotency data set.
Screen size: about 290,000 compounds; about 3,000 (1%) were called active. Rule as the data show it: active = inhibition mostly above about 36% (no sharp cut-off); inactive = mostly below about 34%. Many of the other results were omitted from the sample, so actives are more common in it than they were.

target: T1, Nucleotide-binding oligomerization domain-containing protein 1, Homo sapiens (UniProt Q9Y239); experiment: inhibition of NOD1-driven NF-kB reporter – cell-based, luminescence, uHTS, primary screen (AID 1578)
T1 sequence (whole entry): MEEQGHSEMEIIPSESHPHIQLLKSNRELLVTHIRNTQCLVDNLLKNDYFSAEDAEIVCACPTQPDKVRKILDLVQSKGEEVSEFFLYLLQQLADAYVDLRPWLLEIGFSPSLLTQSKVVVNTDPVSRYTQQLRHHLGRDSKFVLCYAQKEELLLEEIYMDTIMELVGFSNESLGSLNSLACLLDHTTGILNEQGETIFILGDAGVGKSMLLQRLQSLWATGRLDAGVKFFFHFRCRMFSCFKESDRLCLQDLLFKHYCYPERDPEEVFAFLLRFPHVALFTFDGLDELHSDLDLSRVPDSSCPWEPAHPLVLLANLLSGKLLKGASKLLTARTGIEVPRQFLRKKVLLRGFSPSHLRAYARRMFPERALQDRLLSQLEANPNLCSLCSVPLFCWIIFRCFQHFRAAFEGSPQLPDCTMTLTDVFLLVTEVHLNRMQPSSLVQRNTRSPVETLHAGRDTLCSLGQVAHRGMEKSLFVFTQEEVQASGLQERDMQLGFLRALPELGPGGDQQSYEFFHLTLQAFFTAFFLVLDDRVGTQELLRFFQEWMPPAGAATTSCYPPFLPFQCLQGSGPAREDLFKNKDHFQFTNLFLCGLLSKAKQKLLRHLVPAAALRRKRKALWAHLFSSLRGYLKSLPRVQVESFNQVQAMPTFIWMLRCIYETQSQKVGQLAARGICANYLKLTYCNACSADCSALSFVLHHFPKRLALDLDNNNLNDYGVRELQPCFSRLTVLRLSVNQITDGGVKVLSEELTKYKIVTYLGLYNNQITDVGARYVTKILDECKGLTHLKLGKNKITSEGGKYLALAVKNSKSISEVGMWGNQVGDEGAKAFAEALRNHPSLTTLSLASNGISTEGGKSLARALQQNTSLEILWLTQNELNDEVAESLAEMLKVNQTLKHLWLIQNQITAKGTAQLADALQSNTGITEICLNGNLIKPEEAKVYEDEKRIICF

outcome, active:
N#Cc1cccc(NC(=O)COC(=O)c2ccccc2C(=O)c2ccc(Cl)c([N+](=O)[O-])c2)c1, Cc1ccc(Cl)c(NC(=O)COC(=O)c2ccccc2C(=O)c2ccc(Cl)c([N+](=O)[O-])c2)c1Cl, COc1ccc(Cc2[nH]n3c(=O)c(Cl)c(C)nc3c2-c2ccccc2)cc1, COc1ccc(N=C2NC(=O)/C(=C/c3ccc(O)c(OC)c3)S2)cc1, Cn1nc([N+](=O)[O-])nc1Sc1cccc2cccnc12, O=C1NC(=O)/C(=C\c2ccccc2Oc2ccc(F)c(F)c2)S1, O=C(Nc1nnc(-c2cccs2)o1)c1cccc(C(F)(F)F)c1, O=c1[nH]c(-c2ccccn2)nc2sc(-c3ccccc3)cc12, C=CCSc1nsc(NC(=O)Nc2cccc(C(C)=O)c2)n1, Cc1csc2c(N3CCN(C(=S)Nc4ccc(C(F)(F)F)cc4)CC3)ncnc12, O=C(Nc1nnc(-c2ccccc2)o1)c1ccc(Cl)cc1, COc1ccc(Br)cc1/C=C/C(=O)c1ccc(NC(C)=O)cc1, C=CCn1c(Oc2ccccc2F)nc2c1c(=O)n(C)c(=O)n2C, O=C(Nc1nc2ccc([N+](=O)[O-])cc2s1)c1ccc(S(=O)(=O)N2CCCc3ccccc32)cc1, O=C(Nc1ccccc1)C1=C(c2ccccc2)S(=O)(=O)CCS1(=O)=O, CSc1nnc(NC(=O)c2nc(S(=O)(=O)Cc3ccc(C)cc3)ncc2Cl)s1, C/C(=N\Nc1nc2ccccc2[nH]1)c1ccccn1, CCOc1ccc2nc(NC(=O)c3ccccn3)sc2c1, CCCCn1c(SCC(=O)Nc2nnc(CC)s2)nc2c1c(=O)n(C)c(=O)n2C, O=C(CCCc1nc(-c2ccc(Cl)cc2)no1)NC1CCCC1, COc1ccc(-c2csc3ncnc(NCCCO)c23)cc1, O=[N+]([O-])c1nn(-c2ccc3c(c2)OCCO3)n(O)c1=Nc1ccccc1, O=C(CSc1n[nH]c(-c2ccccn2)n1)Nc1cccc(Cl)c1, Cc1c(C(=O)N2CCN(Cc3ccc4c(c3)OCO4)CC2)sc2ncnc(N3CCN(c4ccccc4)CC3)c12, CC(=O)c1cccc(NS(=O)(=O)c2ccc(-c3cnc(C4CC4)o3)cc2)c1, CC(=O)c1cn(CCOc2cc(C)ccc2C)c2ccccc12, Cc1cccc(/C=N/NC(=O)c2cccc([N+](=O)[O-])c2)n1, COc1ccc2cc3c(N)nn(C(=O)C4CCC(C(C)(C)C)CC4)c3nc2c1 (centres undefined), COc1ccc(-c2cc(C(F)(F)F)nc(S(=O)(=O)CCCC(=O)Nc3cccnc3Cl)n2)cc1OC, CN1C(=O)/C(=C/c2ccccc2Cl)Sc2ccc(C(=O)N3CCCC3)cc21, COc1ccc2c(c1)c(C(C)=O)c(C)n2-c1ccc(C(C)=O)cc1, CC(C)(C)C(=O)Nc1ccc(NC(=O)c2ccco2)nc1, Cc1ccc(N=c2oc3cc(O)ccc3cc2C(N)=O)cc1, CC(=O)N1CCCc2cc(S(=O)(=O)N3CCCC(C(=O)N4CCN(c5cccc(Cl)c5)CC4)C3)ccc21 (centres undefined), COc1cccc(CN(C)C(=O)CNC(=O)c2ccc(-c3ccccc3)cc2)c1OC, COc1ccccc1OCC(=O)OC/C(O)=C(\C#N)c1nc2ccccc2[nH]1, N#C/C(=C\C=C\c1ccccc1[N+](=O)[O-])C(=O)NC1CCCCC1, CC(=O)c1c(O)c(C)c(O)c2c1OC1=CC(=O)C(C(C)=O)C(=O)[C@@]12C (some centres undefined), Cc1ccc(OCC(=O)c2cc(C)n(Cc3cccs3)c2C)c([N+](=O)[O-])n1, Cc1ccc(NC(=O)/C=C/c2ccc([N+](=O)[O-])s2)c(C)c1, CN(Cc1ccccc1)C(=S)NC(=O)c1ccc(-c2ccccc2)cc1, COc1ccc(CS(=O)/C(Cl)=C(/Cl)C(=O)Nc2ccc(OC)nc2)cc1 (centres undefined), Cc1cccc(Cc2cnc(N3C(=N)SC(C)C3=O)s2)c1 (centres undefined), COc1cccc(N2CCN(c3ncnc4c3[nH]c3ccccc34)CC2C)c1 (centres undefined), COc1ccc(-c2csc3ncnc(NCCO)c23)cc1, Br.CCCCCCCCCn1ccc(=N)cc1, Cc1ccc(NC(=O)c2cnc(N3CCN(c4ccccn4)CC3)c3ccccc23)c(Br)c1, c1ccc(N2CCN(c3ncnc4sc5c(c34)CCC5)CC2)cc1, Cc1ccccc1-c1cc(C(=O)Nc2sc(C(=O)OC(C)C)c(C)c2C#N)c2ccccc2n1, CS(=O)(=O)c1ccc(C(=O)OCc2nnc(-c3ccccc3)o2)cc1[N+](=O)[O-], O=C(NCCCSc1ccccc1)c1cc(Cl)ccc1O, CC(C)(C)c1cc(NC(=O)CCl)n(-c2ccccc2)n1, CC(C)Cn1c(N)c(C(=O)CSc2ccc3c(c2)OCCO3)c(=O)n(C)c1=O, COC(=O)C1CCCCN1C(=O)c1cc(COc2cccc3cnccc23)on1 (centres undefined), Cc1ccc(NC(=O)c2ccccc2NS(=O)(=O)c2ccc(F)cc2)cc1S(=O)(=O)N1CCCCC1, CCC1CCCCN1S(=O)(=O)c1ccc(C(=O)Nc2nnc(-c3ccccc3Cl)o2)cc1 (centres undefined), COc1ccc(-c2cn[nH]c2-c2ccc(O)cc2O)cc1, N#CC(C#N)=C(Nc1ccc(F)cc1)SCc1cccc(Br)c1, Cc1ccc2nc(-c3ccc4c(c3)OCCO4)cn2c1, Cc1ccc(NC(=O)C2=C(c3ccccc3)S(=O)(=O)CCS2(=O)=O)cc1, COc1cc(NC(=O)c2ccccc2NS(=O)(=O)c2ccc(Cl)s2)cc(OC)c1, O=C(NCc1cccnc1)/C(=C\c1ccc(-c2ccc(Cl)c(Cl)c2)o1)S(=O)(=O)c1ccccc1, COc1ccccc1-c1nnc(Sc2nc([N+](=O)[O-])nn2C)o1, OCCCNc1ncnc2scc(-c3ccc(Cl)cc3)c12, COc1ccc(Cn2c(O)c(C=Nc3ccccc3C(=O)O)c3ccccc3c2=O)cc1, Cc1ccc(S(=O)(=O)Nc2ccccc2C(=O)Nc2nc(-c3ccc(F)cc3)cs2)cc1, COc1ccccc1-c1cc(C(F)(F)F)nc(S(=O)(=O)CCCC(=O)N2CCCCC2C)n1 (centres undefined), N#Cc1ccc(C(=O)Nc2nc(-c3cccs3)c(C(=O)C(F)(F)F)s2)cc1, CC(C)(C)c1ccc(-n2ncc3c2CCCC3NC(=O)C2(C(N)=O)CC2)cc1 (centres undefined), O=C(/C(=C/c1ccc(Cl)cc1)c1nc2ccccc2[nH]1)c1cccs1, O=C(CCl)N(c1ccccc1)c1c[nH]c2ccccc12, Cn1ncc2c(N3CCN(c4ccc(Cl)c(Cl)c4)CC3)ncnc21, O=C(Nc1nnc(-c2ccco2)o1)c1ccc2ccccc2c1, COc1ccc(C)cc1NC(=O)CSc1ccc(-c2ccccn2)nn1, Cc1ccc(S(=O)(=O)c2ncccc2[N+](=O)[O-])cc1, O=C(Sc1cccc2cccnc12)c1ccc(F)cc1, Cc1ccc(C(=O)NC(=S)N(C)C2CCCCC2)cc1Br, CCCCN(C)S(=O)(=O)c1ccc(C(=O)Nc2nnc(-c3cccs3)o2)cc1, Clc1ccccc1C1=Nn2c(nnc2-c2ccncc2)SC1, COc1ccc(Nc2ncnc3ccc(Br)cc23)cc1OC, Cc1ccc2cccc(NS(=O)(=O)c3ccccc3)c2n1, COc1ccccc1N1CCN(c2nc(C)nc3c2oc2ccccc23)CC1.Cl, COc1ccc(-[n+]2c(C)cc(/C=C3\Sc4ccccc4N3C)cc2C)cc1.[I-], O=C(CSc1nnc2c(n1)[nH]c1ccccc12)NC1CCCCC1, O=C(NC1CCCCC1)C(c1cccnc1)N(C(=O)CCl)c1ccc(F)cc1 (centres undefined), Cc1c(C#N)c(NC(=O)CCl)n(Cc2cccs2)c1C, COc1cc(OC)cc(C(=O)Nc2nc(-c3ccccc3)c(-c3ccccc3)o2)c1, N=C1SCC(=O)N1c1ncc(Cc2ccccc2Cl)s1, O=C(NCCc1ccccc1)c1ccc2c(c1)OCCCO2, Br.O=[N+]([O-])c1ccc(N/N=C/c2sc(N3CCOCC3)nc2-c2ccccc2)c(S(=O)(=O)Nc2ccc(Cl)cc2)c1, CC(=O)NC(=C(Cl)Cl)S(=O)(=O)c1ccccc1, N=C1S/C(=C\c2ccc(-c3cccc(Cl)c3)o2)C(=O)N1c1nccs1, S=C(NCCc1ccccc1)Nc1cccc2cnccc12, O=C(N/N=C/c1ccccn1)c1cc(-c2ccc(Cl)cc2)nc2ccccc12, CCOC(=O)c1sc(NC(=O)c2cc(-c3ccccc3)nc3ccccc23)c(C#N)c1C, S=c1[nH]nc(-c2cc(-c3ccccc3)n[nH]2)n1/N=C/C(Br)=C/c1ccccc1, Cc1c(C)c2ccc(OCC(=O)Nc3ccccn3)c(C)c2oc1=O, O=C(C1CCC(CNS(=O)(=O)c2cccs2)CC1)N1CCN(c2ccc(Cl)cc2)CC1 (centres undefined), Cc1c(C(=O)Nc2nc3ccccc3[nH]2)oc2ccc(Br)cc12, Fc1ccc(NC(=S)N2CCCN(c3ccc(C(F)(F)F)cn3)CC2)c(F)c1, COc1ccc2sc3c(=O)[nH]c4ccccc4c3c2c1, CC(C)c1ccc(-c2nnn(CCC(=O)O)n2)cc1, O=C(c1cnc(N2CCN(c3ccccn3)CC2)c2ccccc12)N1CCN(c2cccc(Cl)c2)CC1, O=C(Nc1nnc(-c2ccc(F)cc2)o1)c1cccc([N+](=O)[O-])c1, CC(=O)c1c(C)n(-c2ccccc2)c2ccc(O)cc12, Cc1cc2c(NCc3ccccc3)ncnc2s1.Cl, O=C(NC1CCCCC1)c1sc(=S)n2c1[nH]c(=O)c1ccccc12, CC(=O)c1cn(CCOc2ccccc2C)c2ccccc12, O=C(Nc1nnc(-c2cccs2)o1)c1cccc(Oc2ccccc2)c1
